This passage reports growth results from PubChem BioAssay (NCI).

Holding throughout (test): NCI-60 one-dose screen, 48 h (100 = growth as untreated, 0 = no growth, -100 = all killed)
Common to all, as to conditions: 10 µM unless noted

The subject of experiment [1] is T-47D breast.
Experiment [2] concerns BT-549 breast.
Experiment [3] deals with MDA-MB-435 melanoma.
The subject of experiment [4] is SW-620 colon.
The subject of experiment [5] is MCF7 breast.
The subject of experiment [6] is HCT-116 colon.
The test system of experiment [7] is HCC-2998 colon.
In experiment [8] the test system is KM12 colon.

Structures are written as SMILES. About 83,000 compounds went through this panel and 20% of them were active in at least one assay; those are over-represented in the sample as a whole.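 Values shown are percent growth following 48 h exposure of cells in 96-well plates to a single concentration of compound; below 10 was considered active.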 Values without a mark were called inactive. The source made the active and inactive calls.

For `C[C@@H]1C(=O)N(C[C@H](Cc2ccccc2)N(Cc2ccccc2)Cc2ccccc2)[C@]1(Cc1ccccc1)C(=O)OC(C)(C)C`, the growth in experiment [1] is 47.4%; in experiment [2], 85.7%; in experiment [3] it was 76.5%; in experiment [4], 63.7%; in experiment [5], 50.6%; in experiment [6], 40.6%. The growth in experiment [7] was 84.5%; in experiment [8], 62.4%.
On to `CCCCCCCCc1cc[n+](CC(=O)c2ccc(Br)cc2)cc1`, for which the growth in experiment [1] is -16.6% (active); in experiment [2] it was 77.8%; in experiment [3] it was -15.1% (active); in experiment [4], -33.7% (active); in experiment [5] it was -74% (active); in experiment [6], -43.1% (active). Besides, the growth in experiment [7] was -67.4% (active).
Turning to `CCOC(=O)c1ccc(NC(=O)CCCN(CC)CC)cc1`, the growth in experiment [1] is 92.6%; in experiment [2], 83.1%; in experiment [3] it was 108%; in experiment [4], 110%; in experiment [5] it was 96%; in experiment [6] it was 87.3%. In addition, in experiment [7], the growth is 102%.
In the case of `CCN(CC)CCCNC(=O)c1ccc(N)cc1O`, the growth in experiment [1] is 107%; in experiment [2], 98.7%; in experiment [3] it was 117%; in experiment [4], 96.2%; in experiment [5] it was 96.8%; in experiment [6], 94.7%. Further, in experiment [7], the growth was 78.8%.
On to `Cc1nc(Nc2ccccn2)sc1C(=O)/C=C/c1ccc(Br)cc1`, for which the growth is 45.7% in experiment [1]; 83.3% in experiment [2]; 14.6% in experiment [3]; 45.7% in experiment [4]; 8.46% (active) in experiment [5]; 72.6% in experiment [6]. For the same molecule, the growth in experiment [7] was 103%; in experiment [8], 24.2%.
For the molecule `O=C(O)CC1Sc2ccccc2NC1=O` (stereo not given), the growth in experiment [1] is 111%; in experiment [2] it was 118%; in experiment [3], 104%; in experiment [4], 103%; in experiment [5] it was 255%; in experiment [6] it was 100%. Also, the growth in experiment [7] is 106%; in experiment [8], 104%.
In the case of `O=c1cc(-c2ccc(OCc3ccccc3)cc2)oc2c(I)c(OCc3ccccc3)cc(OCc3ccccc3)c12`, the growth in experiment [1] is 104%; in experiment [2], 101%; in experiment [3] it was 102%; in experiment [4], 106%; in experiment [5] it was 101%; in experiment [6], 95.8%. For the same molecule, the growth was 105% in experiment [7] and 91.8% in experiment [8].
With `N#Cc1cnn2c(-c3ccc(Cl)cc3)nc(NCCc3ccccc3)nc12`, the growth in experiment [1] is 50.9%; in experiment [2], 100%; in experiment [3], 101%; in experiment [4], 98.1%; in experiment [5] it was 79.7%; in experiment [6], 81.5%. The growth in experiment [7] is 106%; in experiment [8], 88%.
For the molecule `O=C(/C=C/C12c3ccccc3C(c3ccccc31)C1C(=O)N(c3ccccc3)C(=O)C12)c1ccccc1` (stereo not given), the growth in experiment [1] was 40.7%; in experiment [2], -2.69% (active); in experiment [3], -1.64% (active); in experiment [4] it was 1.65% (active); in experiment [5], 14.7%; in experiment [6] it was -57.7% (active). Further, the growth in experiment [7] is -65% (active); in experiment [8] it was -41.3% (active).
In the case of `O=C1Nc2ccccc2/C1=N/N=C/c1c[nH]c2ccccc12`, the growth in experiment [1] was 61%; in experiment [2] it was 92.7%; in experiment [3], 73.8%; in experiment [4] it was 71.5%; in experiment [5], 72.5%; in experiment [6] it was 72.4%. Also, the growth in experiment [7] is 101%; in experiment [8], 28.5%.
As for `Cl.[Pt].[c-]1ccccc1-c1ccccn1.c1ccc(P(c2ccccc2)C([PH+](c2ccccc2)c2ccccc2)[PH+](c2ccccc2)c2ccccc2)cc1`, the growth in experiment [1] was 27.8%; in experiment [2], 27%; in experiment [3], 4.42% (active); in experiment [4] it was 13.6%; in experiment [5], 3.15% (active); in experiment [6], 7.37% (active). Moreover, the growth is 24.9% in experiment [7] and 5.04% (active) in experiment [8].
In the case of `C=C(C=O)[C@@H]1CC=C(C=O)CC1`, the growth in experiment [1] was -27.7% (active); in experiment [2], -18.9% (active); in experiment [3] it was -31.4% (active); in experiment [4], -25.7% (active); in experiment [5], -17.3% (active); in experiment [6], 5.92% (active). For the same molecule, the figures for the growth in experiment [7] and in experiment [8] were -30% (active) and -36.6% (active), respectively.
Take `Cc1cc(-c2noc(C(F)(F)F)n2)ccc1N1CCN(c2cc(C(=O)N(C)C)no2)CC1`: the growth was 46.6% in experiment [1]; 66.6% in experiment [2]; 71% in experiment [3]; 84.7% in experiment [4]; 55.5% in experiment [5]; 45.7% in experiment [6]. In addition, the growth in experiment [7] was 80.8%; in experiment [8] it was 85.2%.
On to `CNC=O`, for which the growth in experiment [1] was 98.3%; in experiment [2], 168%; in experiment [3] it was 96.9%; in experiment [4], 93.5%; in experiment [5], 99.3%; in experiment [6] it was 95.8%. The growth in experiment [7] is 174%; in experiment [8] it was 95.5%.
As to `O=C(CC12CC3CC(CC(C3)C1)C2)NCCOCCOCCOCCNC(=O)c1cc2c(o1)C(=O)c1ccccc1C2=O`, the growth is 1.06% (active) in experiment [1]; -90.6% (active) in experiment [2]; -96.8% (active) in experiment [3]; -10.6% (active) in experiment [4]; -67.2% (active) in experiment [5]; -19.6% (active) in experiment [6]. Moreover, the values for the growth in experiment [7] and in experiment [8] were -73.7% (active) and 2.29% (active), respectively.
For the molecule `N=C(N)c1ccc(-c2ccc(/C=C/c3ccccc3)s2)cc1`, the growth was 37.8% in experiment [1]; 93.9% in experiment [2]; -34.9% (active) in experiment [3]; -67.1% (active) in experiment [4]; -74.2% (active) in experiment [5]; -79% (active) in experiment [6]. Also, the growth in experiment [7] is -63.7% (active); in experiment [8], -47.1% (active).
